B1: design_603_0b98da89-d791-4423-9b2d-fd1b7292da18_2465_dldesign_0_cycle1_af2pred (protein)
chain: ASEKAKAFSEAQRLLVRAGKLAAADPKTAPVAELVQKAIFALGDNLEEGLKLAEEAAELAKKIGDEETAKLVKEAAEKIKEVI
B2: design_604_3e0b3014-b333-46f1-8adc-d7f0bf8048fa_962_dldesign_0_cycle1_af2pred (protein)
chain: HHKKEKAKKVAELLEKARELAEKEGPEAAKPLIVEARSLAFEVDSELGRKIAKAGLLILKDLEKGLKILKEVQEEFKKIA
B3: design_604_3e0b3014-b333-46f1-8adc-d7f0bf8048fa_950_dldesign_0_cycle1_af2pred (protein)
chain: AEEALKKAEEYAAKGDEYAAKGEAYEKSGDKLEEAAKYYAKAASYYLLAANAYLAAGNEEKAKEAEAKAEEAAEKATEAYQKASA
B4: design_604_3e0b3014-b333-46f1-8adc-d7f0bf8048fa_762_dldesign_0_cycle1_af2pred (protein)
chain: SKKVYELYAEAKLEQIKRAKELAPKGDPKLAAERAEKLAKEAKEAAKKAGEEGEKIAKEAEKEAEALKKEV
B5: design_604_3e0b3014-b333-46f1-8adc-d7f0bf8048fa_1013_dldesign_0_cycle1_af2pred (protein)
chain: SLEEILKEVKAENERLTARIEAAYERGLAAIAAGDLKAASAAAGEIAEARAEAALINTRYGNVAKEVEDKARELLREVRAAGKA
B6: design_604_3e0b3014-b333-46f1-8adc-d7f0bf8048fa_171_dldesign_0_cycle1_af2pred (protein)
chain: QEALKKELEKAAAKVKELAEYIEKNAEKLTAEEAEKIAEELRKLAKKLREIGEKLDAETRKEAQKAVDLAYEAAALAKSIAARKK
B7: design_604_3e0b3014-b333-46f1-8adc-d7f0bf8048fa_1084_dldesign_0_cycle1_af2pred (protein)
chain: SPAAAAAAVQYAAFDAIAAATDAATVKAIADAAVAALAAAAAADPAHAEQYAKAAAAIKSFADAAIKALK
B8: design_604_3e0b3014-b333-46f1-8adc-d7f0bf8048fa_844_dldesign_0_cycle1_af2pred (protein)
chain: EEEKLKEAEKHLEKMIEILKEAAKKGYAKEEVELVKGDEETRKKGVYNAMGNVITGEGKEGVETARKISRYAKKSEELRKA
B9: design_604_3e0b3014-b333-46f1-8adc-d7f0bf8048fa_672_dldesign_0_cycle1_af2pred (protein)
chain: ALEKATEAAKKAGEAVAKALGEEGKPVAEEAIEKIADPSTWKDGFSLFLRYAYYAGEEVYKKVDELLDEVLELLS
B10: design_604_3e0b3014-b333-46f1-8adc-d7f0bf8048fa_498_dldesign_0_cycle1_af2pred (protein)
chain: MLEFLEKVEEKADKKIEEALAKEDPVKALEEEKKKMEAELKAKSEAAKGDPGLHKLYLTAARLAKNQFDVEIKKAKEELE
B11: design_604_3e0b3014-b333-46f1-8adc-d7f0bf8048fa_253_dldesign_0_cycle1_af2pred (protein)
chain: SETTEKLKKELEAAKKEGKEALAKAEAAGDAEAAKKAGSDAAGKLYEIAAEADSAGDKETAKEARKAAKEIREAAKKAIAAAKAKAAA
B12: design_604_3e0b3014-b333-46f1-8adc-d7f0bf8048fa_739_dldesign_0_cycle1_af2pred (protein)
chain: KEEILKEAKKLKEEAVKKAKEGNAEEGRKARKEFLEEMKKMAEKGDKKEISKITHEALEKIAEAIQEAKEKARKEEEEKK
B13: design_604_3e0b3014-b333-46f1-8adc-d7f0bf8048fa_145_dldesign_0_cycle1_af2pred (protein)
chain: IKQLEQLLEMAEEEAKKDPVTGIALARATINRADRLAASGTPEEAKKANEIKEKAEKVKKEAEAKLAAAEAAAKA
B14: design_604_3e0b3014-b333-46f1-8adc-d7f0bf8048fa_75_dldesign_0_cycle1_af2pred (protein)
chain: SAEAEEAEKKALLEFSEAAAELRGLATLGKNKGNAKELAEKGFKAIEEGKKALEAATKTEEKKEIATRYAKELKELKEKLEKALS
B15: design_604_3e0b3014-b333-46f1-8adc-d7f0bf8048fa_841_dldesign_0_cycle1_af2pred (protein)
chain: AELEKAIKEANALRDKALDNVGNPEEAQKYIDELKEKAKKAAELGGPEVAKEAEKMIKALEDTLEKAKKILE
B16: design_604_3e0b3014-b333-46f1-8adc-d7f0bf8048fa_1117_dldesign_0_cycle1_af2pred (protein)
chain: MEGIETSDLLSKAIKTGKEAYKELKEVGTEEEAEKFKEEMVKKLFEAADADIEESKKLLKELLKEAEEKLEEAKKRKA
B17: design_604_3e0b3014-b333-46f1-8adc-d7f0bf8048fa_1067_dldesign_0_cycle1_af2pred (protein)
chain: SEIEKGEALLKEDPEWAKAASDALGKIAEDPEEGEKYAKEVIEKVLKEDPEKGPLMAKAIEERSEKLKKRVEEALERAK
B18: design_604_3e0b3014-b333-46f1-8adc-d7f0bf8048fa_148_dldesign_0_cycle1_af2pred (protein)
chain: MKEASEEMAKAYEALAELRLLAKKIPEFKEDAEKAEKKLKEAVKADPETALKLAKETKEEVEKAIEKAKKKL
B19: design_604_3e0b3014-b333-46f1-8adc-d7f0bf8048fa_1215_dldesign_0_cycle1_af2pred (protein)
chain: SRVEELGKRLANKGKKYSLDDAADFGAEMAIMAGLTEEEAEAAFKYAAEIDPSFAEAMKKGLALYKELTA
B20: design_604_3e0b3014-b333-46f1-8adc-d7f0bf8048fa_941_dldesign_0_cycle1_af2pred (protein)
chain: SLLDEAVALLAAANPALAPEFEKLARELQGYLDLAKDYPEIAPVMLKRATRVGEELVAVAAEAGPEVAEVATAAVEEVLAAIK
B21: design_603_0b98da89-d791-4423-9b2d-fd1b7292da18_2382_dldesign_0_cycle1_af2pred (protein)
chain: ALAAAKEKAKAIEEKLSQAIFDGADKGPEVVFKAAEEAEKEVEEMKKADPKAKEEVKRAKEAVKKAKAVGKSMKEAEENAKKGA
B22: design_603_0b98da89-d791-4423-9b2d-fd1b7292da18_2259_dldesign_0_cycle1_af2pred (protein)
chain: GAAALAAGKAALKEAKDTAAKANEAMGGGLQPVFDSAMKTVEAKKGDPAAYLKAATAFKTTFSRILKLAS
B23: design_603_0b98da89-d791-4423-9b2d-fd1b7292da18_2271_dldesign_0_cycle1_af2pred (protein)
chain: MTPEEKKAAEAEKIAAAADAAIKAAEKAIASGTKAEIATEAARLESVAMAAKALGTAPDIAERAEAAAEKAWQAAVEKLE
B24: design_604_3e0b3014-b333-46f1-8adc-d7f0bf8048fa_936_dldesign_0_cycle1_af2pred (protein)
chain: MEEAKEKAKEQIKKLKEAAEKAVKVYKEIGKEEEAKKIKEEAKKAEKEAEKLLEKDPYEGAQLAQEALAEAKAELSRAEKELKK
B25: design_604_3e0b3014-b333-46f1-8adc-d7f0bf8048fa_1191_dldesign_0_cycle1_af2pred (protein)
chain: EEKKKEIEELKKKVSKAQLELTDLAAKQDISKKDLEEKVQEAIRKAAKLGKIADEAVAKGEEYYPEAKKALEEALKVLEEAKKAVEEA
B26: design_604_3e0b3014-b333-46f1-8adc-d7f0bf8048fa_596_dldesign_0_cycle1_af2pred (protein)
chain: DAKKEIQELTDEAIKKIEEYAKKAKDPKNYEKAIKEAVDTVHEAQQKLAEIGKKYGPEAEKYAKEQRKKVIDAGKKYIEEAKKAQA
B27: design_604_3e0b3014-b333-46f1-8adc-d7f0bf8048fa_1004_dldesign_0_cycle1_af2pred (protein)
chain: AAAEAARKAEVAKKSKELAKQIAENASDEEKRKALLAEMRALAEAGTPEEAAIVVEEVHKGYEEAAEKLVEERR
B28: design_603_0b98da89-d791-4423-9b2d-fd1b7292da18_2381_dldesign_0_cycle1_af2pred (protein)
chain: AAAAAEEAATAAAAALGKAVAAQVLAAADDPEKRGALVAEAQAIADKLSPAQRAAMAAAMHEAHEKIAEKKSEKAR
B29: design_604_3e0b3014-b333-46f1-8adc-d7f0bf8048fa_1186_dldesign_0_cycle1_af2pred (protein)
chain: SMSKELAEKIRKAIREIREAAERAIAEARRLVEEGRVEEGLAVLEEAEKEFRELAKKWEGYAASGVAENGAAALRAVREEIE
B30: design_604_3e0b3014-b333-46f1-8adc-d7f0bf8048fa_694_dldesign_0_cycle1_af2pred (protein)
chain: SVEEKLKEAEKVFKEVEERAKKVEAKDPEEGKKLREELAKARELAESDPSKAPEAAQQARIALTEAEWEVRKKEK
B31: design_604_3e0b3014-b333-46f1-8adc-d7f0bf8048fa_188_dldesign_0_cycle1_af2pred (protein)
chain: GALEEIKKLGKKAKEAAKNGDSSEAIREFAKLAKAAGKALTPEFAKKASEKLYEVVDTLAKDEEEGKKLLEKKVEEIVKEAKKYLE
B32: design_604_3e0b3014-b333-46f1-8adc-d7f0bf8048fa_1128_dldesign_0_cycle1_af2pred (protein)
chain: MAEKEAQLKKIEEEKKKVSEKFFEAFELASSKELASEISKKSKEANELFKKGREDPSIADKTMEEAKKIAEEALEKAKKEKEA
B33: design_603_0b98da89-d791-4423-9b2d-fd1b7292da18_2319_dldesign_0_cycle1_af2pred (protein)
chain: AETWLDALDDAAKDHPSFAYAFATSIAKRAEEKIKELTEKAKENASNPELKKKLLEKAEEYKKVLEKAKEVAEKALKEYLA
B34: design_604_3e0b3014-b333-46f1-8adc-d7f0bf8048fa_12_dldesign_0_cycle1_af2pred (protein)
chain: MNLEEAKNLLEAAKELVEEAKELLKEGKYKQALAFAKTAYEIAEKVAKEVPELAKEAEKIKKEAKEVIEEAKKAL
B35: design_604_3e0b3014-b333-46f1-8adc-d7f0bf8048fa_503_dldesign_0_cycle1_af2pred (protein)
chain: SAALVDARVAAADALYDAAIAAGYESLAGKIATAFIRGAATGVEAALERASAVAPEELKPVVAAEAAKVAAVA
B36: design_604_3e0b3014-b333-46f1-8adc-d7f0bf8048fa_818_dldesign_0_cycle1_af2pred (protein)
chain: EEVEKKSEEVKKLLEEGAKTTTIDAQLAASEAVELAEELMKKDPEKGLKVAEVVLKEAEKLLKANPGVGELTIKRAEKVIKRAKE
B37: design_604_3e0b3014-b333-46f1-8adc-d7f0bf8048fa_1074_dldesign_0_cycle1_af2pred (protein)
chain: DPAEERVEKARKEMEKAVEKYAEKGKKENLNLAYAEAIREISRIAKELVKEIGEEVRERALKIKEEQLKKLEKLEKEA
B38: design_604_3e0b3014-b333-46f1-8adc-d7f0bf8048fa_423_dldesign_0_cycle1_af2pred (protein)
chain: AKEKALKEALKEFDKAQEYGFDYVAEAKKNPEVYEEAYEERKKAIKEAKELYKEATTEEKAKELLELAKKEAEKFKEKAKEL

molecular target: VTCN1, Q7Z7D3
Sequence (Q7Z7D3 whole entry): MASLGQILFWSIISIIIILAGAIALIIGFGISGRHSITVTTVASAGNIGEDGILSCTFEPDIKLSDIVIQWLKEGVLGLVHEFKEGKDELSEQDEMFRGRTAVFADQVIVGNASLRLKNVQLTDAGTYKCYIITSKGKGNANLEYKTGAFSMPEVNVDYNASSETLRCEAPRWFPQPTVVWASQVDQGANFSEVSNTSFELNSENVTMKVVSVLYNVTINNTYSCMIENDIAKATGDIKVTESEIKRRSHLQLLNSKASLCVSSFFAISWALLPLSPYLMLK

Binding in a display sort, inactive:
B1 not found
B2 not found
B3 not found
B4 not found
B5 not found
B6 not found
B7 not found
B8 not found
B9 not found
B10 not found
B11 not found
B12 not found
B13 not found
B14 not found
B15 not found
B16 not found
B17 not found
B18 not found
B19 not found
B20 not found
B21 not found
B22 not found
B23 not found
B24 not found
B25 not found
B26 not found
B27 not found
B28 not found
B29 not found
B30 not found
B31 not found
B32 not found
B33 not found
B34 not found
B35 not found
B36 not found
B37 not found
B38 not found
